Inconclusive results are not listed. Activity calls are given as the source filed them. Calls follow the shape of the dose curve; as a rule, active = well fitted inhibition curve with a large enough effect; inconclusive = small, poorly fitted or top-dose-only effect; inactive = no such curve, though single readings can be large or run the other way.
Target: Retinaldehyde dehydrogenase 3 (Homo sapiens) (UniProt P47895)
Assay: qHTS for Inhibitors of the Aldehyde Dehydrogenase Family (ALDH1A3) Primary screen (AID 2061315);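 as to activity change, negative = inhibition: plate controls were DMSO vehicle for no effect and reference inhibitor for full effect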
Settings: ALDH inhibition qHTS; series mostly up to 56 µM; activity change, negative = inhibition: at the top concentration
Potency is read from the fitted curve at half-maximal effect.

| SMILES | activity change, negative = inhibition | Potency |
| --- | --- | --- |
| Fc1cccc(CNc2nc(-c3ccccc3C(F)(F)F)nc3ccccc23)c1 | -22.7% (inactive) | – |
| COc1ccc(-c2cnc(N3CCC(C(N)=O)CC3)s2)cc1OC | -10.6% (inactive) | – |
| CC(C)(C)OC(=O)N[C@@H](Cc1ccc(O[S+](=O)([O-])c2cccc3cnccc23)cc1)C(=O)N1CCN(Cc2ccccc2)CC1 | -0.624% (inactive) | – |
| Cc1ccc(N[S+](=O)([O-])c2cc3c(cc2CCc2ccccc2)NC(=O)CO3)cc1C | 0.861% (inactive) | – |
| COc1cccc(CNc2ccc(S(=O)(=O)Nc3cccs3)cc2)c1O | -2.44% [at 11.2 µM] (inactive) | – |
| CN(C)c1ccc(Nc2nc(N)n(C(=O)c3c(F)cccc3F)n2)cc1 | – | 14.1 µM (active) |
| CCCC(C)NC(=O)Cn1nc(-c2ccc(C)cc2)ccc1=O (stereo not given) | -5.13% (inactive) | – |
| COc1cc(F)c(S(=O)(=O)N2CCN(S(=O)(=O)c3cccs3)CC2)c(F)c1 | -0.366% (inactive) | – |
| COc1ccc(C2c3c(nc(CCc4ccccc4)[nH]c3=O)Oc3ccc4ccccc4c32)cc1OC (stereo not given) | -7.47% (inactive) | – |
| O=S1(=O)N=C(Oc2ccc3ccccc3c2)c2ccccc21 | -12.4% (inactive) | – |
| CN(CC(=O)Nc1ccc(N2CCOCC2)cc1)Cc1cccc2ccccc12 | -12.5% (inactive) | – |
| O=C(N1Cc2ccc(Nc3nn4c(=O)c5ccccc5nc4s3)cc2C1)C(F)(F)F | -3.87% (inactive) | – |
| CC(C)(C)c1ccc(C(=O)Nc2ccc(-c3nc4ccccc4[nH]3)cc2)cc1 | 6.42% (inactive) | – |
| FC(F)(F)c1ccccc1-c1nc(NCc2ccc(-c3ccc(Cl)c(Cl)c3)cc2)c2ccccc2n1 | -14.5% (inactive) | – |
| CC(Nc1ncnc2ccc(-c3ccc4c(c3)OCO4)cc12)c1ccco1 (stereo not given) | 0.0591% (inactive) | – |
| COc1cc(O)c(C(CC(=O)N2CC(C)CC(C)C2)c2ccc(C)cc2)c(OC)c1 (stereo not given) | -9.67% (inactive) | – |
| Cc1cc(C)nc(NC(=S)N2CCN(c3cccc(OC(F)(F)F)c3)CC2)c1 | 0.274% (inactive) | – |
| Cc1ccc(N2CCN(S(=O)(=O)c3ccc4c(c3)CC(=O)N4)CC2)cc1 | -9.65% [at 114 µM] (inactive) | – |
| O=C1c2ccccc2NC(c2ccc(-c3cccc(Cl)c3)o2)N1O (stereo not given) | 17.8% (inactive) | – |
| CN(C)c1ccc(-c2nc3ncc(Cl)c(N4CCN(CC(=O)Nc5nccs5)CC4)c3[nH]2)cc1 | 4% [at 28 µM] (inactive) | – |

| SMILES | activity change, negative = inhibition | Potency |
| --- | --- | --- |
| O=c1c(Nc2ccc(Br)c(Br)c2)c(Nc2nnc(-c3ccncc3)s2)c1=O | 8.23% (inactive) | – |
| O=C(Nc1ccc2ccccc2c1)Nc1nnc(-c2ccccn2)s1 | 3.93% (inactive) | – |
| COc1ccc(-c2ccc3ncnc(NCc4cccs4)c3c2)cc1OC | -1.29% (inactive) | – |
| COc1ccc(Cn2c(C)nnc2-c2cnn(C)c2N)cc1OC | 2.77% (inactive) | – |
| O=C(O)c1ccc(S(=O)(=O)N[C@@H](Cc2ccc(O)cc2)C(=O)O)cc1 | 3.56% (inactive) | – |
| COc1ccc2ncnc(NCc3cccs3)c2c1-c1ccc2c(c1)OCO2 | -9.41% (inactive) | – |
| Cn1c2cc([N+](=O)[O-])sc2c2cnn(Cc3ccccc3F)c(=O)c21 | -4.3% (inactive) | – |
| Cc1ccc([S+](=O)([O-])Nc2nn3c(=O)c4ccccc4nc3s2)cc1C | 4.35% (inactive) | – |
| O=C(Cc1nnc(-c2ccncc2)s1)Nc1ccc(F)c(C(F)(F)F)c1 | 3.96% (inactive) | – |
| Oc1ccc(CNc2ccccn2)c2cccnc12 | -20.2% (inactive) | – |
| Cc1c(C(N)=O)[nH]c2c1C(=O)CC(c1ccco1)C2 (stereo not given) | -21.6% (inactive) | – |
| COc1ccnc(CS(=O)c2nc3cc(OC(F)F)ccc3[nH]2)c1OC (stereo not given) | – | 31.6 µM (active) |
| O=c1c2ccccc2nc2sc(NS(=O)(=O)c3ccc4c(c3)CCC4)nn12 | -5.34% (inactive) | – |
| O=C(Nc1ccc(-c2nc3ccccc3[nH]2)cc1)c1ccc2ncsc2c1 | 115% (inactive) | – |
| O=C1CCCC2=C1C1(CCOCC1)N=C(Nc1nc3ccccc3o1)N2 | 5.79% (inactive) | – |
| CC(C)Oc1ccc(-c2csc(N3CCC(C(N)=O)CC3)n2)cc1 | -1.73% (inactive) | – |
| COc1ccc(C2c3ccc4ccccc4c3Oc3ncn(CCN4CCOCC4)c(=N)c32)cc1OC (stereo not given) | -5.05% (inactive) | – |
| CCOc1cc2c(cc1OCC)CN(C(=O)c1cc3sccc3n1Cc1ccccc1)CC2 | -30.4% (inactive) | – |
| Cc1ccc(-c2ccc(=O)n(CC(=O)NCCCc3ccccc3)n2)cc1 | -7.76% (inactive) | – |
| O=S1(=O)N=C(Oc2ccc(Br)cc2)c2ccccc21 | -15.8% (inactive) | – |
